Experimental data published in PubChem BioAssay (EPA / NIEHS).
Calls of active or inactive are those of the source. How the source made its calls: active means hit-call score of the fitted dose curve at least 0.9, where 1 is the maximum; inactive means score below 0.9.

Assay: Tanguay_ZF_120hpf_MORT: Oregon State University Tanguay Lab 120 Hour Post-fertilization zebrafish Assay for Mortality (AID 2284399)
Description: Tanguay_ZF_120hpf is a whole embryo, multiplexed endpoint assay using zebrafish larvae exposed for 120 hours post fertilization on a 96-well plate.Tanguay_ZF_120hpf_MORT is one of one assay component(s) measured or calculated from the Tanguay_ZF_120hpf assay. It is designed to make measurements of zebrafish development as detected with brightfield microscopy of developing zebrafish embryos.Data from the assay component Tanguay_ZF_120hpf_MORT was analyzed into 1 assay endpoints. This assay endpoint, Tanguay_ZF_120hpf_MORT, was analyzed in the positive analysis fitting direction relative to DMSO as the negative control and baseline of activity. Using a type of viability reporter, gain-of-signal activity can be used to understand changes in developmentals as they relate to the whole embryo. To generalize the intended target to other relatable targets, this assay endpoint is annotated to the zebrafish development intended target family, where the subfamily is embryonic mortality.
Zebrafish husbandry: Tropical 5D wild-type adult zebrafish were housed in at an approximate density of 1000 per 100 gallon tank at the Sinnhuber Aquatic Research Laboratory, Oregon State University, Corvallis, OR. Each tank was kept at standard laboratory conditions of 28C on a 14-h light/10-h dark photoperiod in fish water consisting of reverse osmosis water supplemented with a commercially available salt (Instant Ocean). Spawning funnels were placed into the tanks the night prior, and embryos were collected and staged. To increase bioavailability, the chorion was enzymatically removed using pronase (63.6mg/ml, >/= 3.5U/mg, Sigma-Aldrich: P5147) at 4 hours post fertilization (hpf) using a custom automated dechorionator.Chemical exposures: Six hpf dechorionated embryos were placed 1 embryo per well in a 96-well plate prefilled with 90 ul of EM using automated embryo placement systems (AEPS). Ten microliters of each row of dilution plate 2 was added to 2 exposure plates. The final DMSO concentration used was 0.64% (vol/vol). Thirty-two embryos were also exposed to 5uM trimethyltin chloride (positive control). Plates were sealed to prevent evaporation and foil covered to reduce light exposure and kept in a 28C incubator. Embryos were statically exposed until 120 hpf. At 24 hpf, embryos were assessed for photomotor response using a custom photomotor response analysis tool (PRAT) and for developmental toxicity endpoints (MO24: mortality at 24 hpf, DP: developmental progression, SM: spontaneous movement, and NC: notochord distortion). At 120 hpf, locomotor activity was measured using Viewpoint Zebralab and assessed for 13 endpoints. Zebrafish acquisition and analysis program (ZAAP), a custom program designed to inventory, acquire, and manage zebrafish data, was used to collect developmental endpoints as either present or absent (i.e., binary responses were recorded). If mortality occurred for an embryo (at either 24 or 120 hpf), the non-mortality endpoints were not measured.

Compound | outcome | AC50
FC(F)(F)C(F)(F)C(F)(F)C(F)(F)C(F)(F)C(F)(F)I | inactive | 
NCC(F)(F)C(F)(F)C(F)(F)C(F)(F)F | inactive | 
FC(F)C(F)(F)COCC1CO1 (stereo not given) | inactive | 
OC(O)(C(F)C(O)(O)C(F)(F)F)C(F)(F)F | inactive | 
O=C(Cl)C(F)(F)C(F)(F)C(F)(F)C(=O)Cl |  | 57.6 µM (active)
C[Si](C)(C)C(F)(F)C(F)(F)C(F)(F)F | inactive | 
O=S(=O)(O)CCC(F)(F)C(F)(F)C(F)(F)C(F)(F)C(F)(F)C(F)(F)F | inactive | 
OCCC(F)(F)C(F)(F)C(F)(F)C(F)(F)F | inactive | 
FC(F)=C(F)C(F)(F)C(F)(F)C(F)(F)C(F)(F)C(F)(F)C(F)(F)F | inactive | 
FC(F)(F)COC(OCC(F)(F)F)OCC(F)(F)F | inactive | 
